Source: paper PMC7862700, “An all-to-all approach to the identification of sequence-specific readers for epigenetic DNA modifications on cytosine”

Tests used:
Test in all cases: DAPPL (digital affinity profiling via proximity ligation, sequencing); 10 mM Tris-HCl pH 7.5, 50 mM NaCl, 1 mM DTT, 4% glycerol, room temperature, 30 min; GST-TFs on glutathione beads, 16-mer random dsDNA library, 0.1% formaldehyde crosslink after washing; high values mean tight binding
FEV = biological target: T1, FEV (Homo sapiens, UniProt Q99581 1-238); settings: protein: recombinant; tags: N-terminal GST; dsDNA, one strand shown
T1 sequence: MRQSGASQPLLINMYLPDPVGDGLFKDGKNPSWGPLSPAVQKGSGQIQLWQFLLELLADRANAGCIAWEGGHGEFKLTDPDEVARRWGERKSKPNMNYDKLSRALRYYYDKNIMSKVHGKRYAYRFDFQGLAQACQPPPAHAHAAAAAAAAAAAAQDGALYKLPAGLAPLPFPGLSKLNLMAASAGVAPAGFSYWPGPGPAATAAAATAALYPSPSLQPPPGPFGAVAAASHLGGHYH
Procedure, shortened: (§1)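 Human transcription factors fused to GST were expressed in yeast, captured on glutathione beads, given DNA barcodes and pooled with a GST-only negative control. Pools were incubated with 200 nmole of a 16-mer random double-stranded DNA library in Tris/NaCl/DTT/glycerol buffer at room temperature for 30 min. They were then washed, crosslinked with 0.1% formaldehyde, proximity-ligated (BsaI/T4 ligase, 1 h, 37 °C), PCR-amplified and sequenced on an Illumina NextSeq500. Binding signal is each 6-mer's read frequency for a factor divided by its frequency for the GST control.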

ETV5 = ETV5 (Homo sapiens, UniProt P41161 1-510); settings: protein: recombinant; tags: N-terminal GST; dsDNA, one strand shown
Sequence of ETV5 (P41161 whole entry): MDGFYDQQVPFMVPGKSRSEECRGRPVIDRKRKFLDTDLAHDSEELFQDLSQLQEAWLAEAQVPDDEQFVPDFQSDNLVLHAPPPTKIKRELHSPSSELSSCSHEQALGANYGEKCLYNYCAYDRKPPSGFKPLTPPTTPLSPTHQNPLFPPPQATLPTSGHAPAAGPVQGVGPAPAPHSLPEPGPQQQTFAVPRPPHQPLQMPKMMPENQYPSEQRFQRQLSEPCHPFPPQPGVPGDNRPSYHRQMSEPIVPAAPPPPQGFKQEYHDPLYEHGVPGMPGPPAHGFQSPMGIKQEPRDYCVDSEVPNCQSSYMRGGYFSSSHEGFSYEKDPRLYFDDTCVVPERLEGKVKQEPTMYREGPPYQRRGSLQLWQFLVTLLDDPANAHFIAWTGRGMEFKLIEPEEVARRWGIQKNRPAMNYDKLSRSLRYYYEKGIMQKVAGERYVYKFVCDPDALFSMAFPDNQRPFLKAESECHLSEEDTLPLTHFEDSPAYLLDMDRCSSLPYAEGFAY
Procedure, shortened: as §1

HSF1 = HSF1 (Homo sapiens, UniProt Q00613 1-529); settings: protein: recombinant; tags: N-terminal GST; chain copies: 3; dsDNA, one strand shown
Sequence of HSF1 (Q00613 whole entry): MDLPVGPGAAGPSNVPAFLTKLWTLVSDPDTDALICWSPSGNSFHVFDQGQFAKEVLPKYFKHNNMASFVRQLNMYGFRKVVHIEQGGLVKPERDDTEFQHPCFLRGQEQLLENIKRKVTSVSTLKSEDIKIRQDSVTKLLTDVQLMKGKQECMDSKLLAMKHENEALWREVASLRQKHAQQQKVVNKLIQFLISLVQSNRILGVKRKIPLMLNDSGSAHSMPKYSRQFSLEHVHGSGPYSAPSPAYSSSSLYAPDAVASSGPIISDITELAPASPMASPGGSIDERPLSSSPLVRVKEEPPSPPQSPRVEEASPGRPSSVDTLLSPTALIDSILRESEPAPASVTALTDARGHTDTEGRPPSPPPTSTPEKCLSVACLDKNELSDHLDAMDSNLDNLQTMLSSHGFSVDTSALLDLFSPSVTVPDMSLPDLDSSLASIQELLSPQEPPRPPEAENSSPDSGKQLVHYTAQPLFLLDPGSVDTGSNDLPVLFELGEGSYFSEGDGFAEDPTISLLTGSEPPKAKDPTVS
Procedure, shortened: as §1

SPIC = biological target: T2, SPIC (Homo sapiens, UniProt Q8N5J4 1-248); settings: protein: recombinant; tags: N-terminal GST; dsDNA, one strand shown
T2 sequence: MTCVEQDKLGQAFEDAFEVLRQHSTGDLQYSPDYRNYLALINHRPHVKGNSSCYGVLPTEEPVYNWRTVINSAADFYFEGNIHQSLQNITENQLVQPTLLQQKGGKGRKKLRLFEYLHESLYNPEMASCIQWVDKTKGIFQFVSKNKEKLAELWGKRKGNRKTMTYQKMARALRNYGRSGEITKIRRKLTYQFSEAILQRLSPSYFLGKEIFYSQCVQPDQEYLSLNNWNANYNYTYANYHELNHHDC
Procedure, shortened: as §1

ELF4 = ELF4 (Homo sapiens, UniProt Q99607 1-663); settings: protein: recombinant; tags: N-terminal GST; dsDNA, one strand shown
Sequence of ELF4 (Q99607 whole entry): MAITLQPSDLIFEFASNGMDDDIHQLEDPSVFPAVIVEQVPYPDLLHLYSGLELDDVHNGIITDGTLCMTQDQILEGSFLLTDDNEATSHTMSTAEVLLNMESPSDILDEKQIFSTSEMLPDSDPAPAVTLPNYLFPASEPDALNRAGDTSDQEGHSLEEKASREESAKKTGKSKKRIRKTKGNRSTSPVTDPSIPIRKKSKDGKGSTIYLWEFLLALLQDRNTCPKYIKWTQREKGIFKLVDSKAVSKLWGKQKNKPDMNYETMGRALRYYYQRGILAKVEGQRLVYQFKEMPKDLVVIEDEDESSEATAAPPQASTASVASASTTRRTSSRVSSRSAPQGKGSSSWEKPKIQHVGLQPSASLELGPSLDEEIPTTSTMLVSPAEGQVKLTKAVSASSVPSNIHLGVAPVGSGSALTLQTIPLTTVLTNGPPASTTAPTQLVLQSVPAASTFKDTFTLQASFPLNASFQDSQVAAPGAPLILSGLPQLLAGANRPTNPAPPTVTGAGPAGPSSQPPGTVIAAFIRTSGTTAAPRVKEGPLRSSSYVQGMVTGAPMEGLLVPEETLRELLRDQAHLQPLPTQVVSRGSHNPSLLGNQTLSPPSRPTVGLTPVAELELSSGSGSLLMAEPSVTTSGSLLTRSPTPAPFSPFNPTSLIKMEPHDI
Procedure, shortened: as §1

ELK4 = biological target: T3, ELK4 (Homo sapiens, UniProt P28324-2 1-405); settings: protein: recombinant; tags: N-terminal GST; dsDNA, one strand shown
T3 sequence: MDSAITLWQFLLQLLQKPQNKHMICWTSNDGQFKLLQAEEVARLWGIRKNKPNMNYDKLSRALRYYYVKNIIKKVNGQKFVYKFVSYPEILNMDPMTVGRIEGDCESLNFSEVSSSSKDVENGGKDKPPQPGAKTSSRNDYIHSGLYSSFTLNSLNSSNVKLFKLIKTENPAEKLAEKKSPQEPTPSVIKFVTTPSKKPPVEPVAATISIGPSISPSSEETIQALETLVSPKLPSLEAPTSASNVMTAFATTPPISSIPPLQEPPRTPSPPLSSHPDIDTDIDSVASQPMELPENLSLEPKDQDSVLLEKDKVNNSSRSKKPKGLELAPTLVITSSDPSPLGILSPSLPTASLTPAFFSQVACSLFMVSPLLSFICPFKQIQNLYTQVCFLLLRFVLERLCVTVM
Procedure, shortened: as §1

ETV2 = biological target: T4, ETV2 (Homo sapiens, UniProt O00321 1-342); settings: protein: recombinant; tags: N-terminal GST; dsDNA, one strand shown
T4 sequence: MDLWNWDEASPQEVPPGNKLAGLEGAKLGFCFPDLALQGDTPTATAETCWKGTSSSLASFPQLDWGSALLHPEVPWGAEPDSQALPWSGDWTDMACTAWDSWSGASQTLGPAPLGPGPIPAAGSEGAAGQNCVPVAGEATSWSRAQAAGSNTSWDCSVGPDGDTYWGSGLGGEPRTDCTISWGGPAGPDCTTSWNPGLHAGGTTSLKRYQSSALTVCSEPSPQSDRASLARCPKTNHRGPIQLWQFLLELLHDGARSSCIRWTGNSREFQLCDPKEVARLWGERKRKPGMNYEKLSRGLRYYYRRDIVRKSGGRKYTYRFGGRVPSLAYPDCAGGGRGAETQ
Procedure, shortened: as §1

ELF3 = biological target: T5, ELF3 (Homo sapiens, UniProt P78545 1-371); settings: protein: recombinant; tags: N-terminal GST; dsDNA, one strand shown
T5 sequence: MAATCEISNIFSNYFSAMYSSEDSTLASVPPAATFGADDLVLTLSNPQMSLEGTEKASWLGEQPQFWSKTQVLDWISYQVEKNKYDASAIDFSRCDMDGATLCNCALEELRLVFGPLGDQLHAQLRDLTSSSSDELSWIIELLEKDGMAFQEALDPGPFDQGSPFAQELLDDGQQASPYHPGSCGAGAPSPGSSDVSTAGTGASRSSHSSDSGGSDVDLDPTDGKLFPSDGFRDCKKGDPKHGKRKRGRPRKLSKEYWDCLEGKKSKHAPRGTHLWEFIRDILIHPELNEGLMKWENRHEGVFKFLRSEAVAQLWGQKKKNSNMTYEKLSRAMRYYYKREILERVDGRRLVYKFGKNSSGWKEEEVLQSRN
Procedure, shortened: as §1

CRX = CRX (Homo sapiens, UniProt O43186 1-299); settings: protein: recombinant; tags: N-terminal GST; dsDNA, one strand shown
Sequence of CRX (O43186 whole entry): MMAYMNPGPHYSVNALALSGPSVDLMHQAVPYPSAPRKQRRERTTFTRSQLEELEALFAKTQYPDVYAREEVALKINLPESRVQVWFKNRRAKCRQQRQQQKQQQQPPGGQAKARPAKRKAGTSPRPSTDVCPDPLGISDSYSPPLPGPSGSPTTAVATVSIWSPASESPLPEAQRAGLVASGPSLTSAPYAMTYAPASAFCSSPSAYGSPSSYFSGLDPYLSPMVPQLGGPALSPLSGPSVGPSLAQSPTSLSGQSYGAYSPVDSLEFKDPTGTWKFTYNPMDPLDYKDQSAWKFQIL
Procedure, shortened: as §1

ETV1 = ETV1 (Homo sapiens, UniProt P50549 1-477); settings: protein: recombinant; tags: N-terminal GST; dsDNA, one strand shown
Sequence of ETV1 (P50549 whole entry): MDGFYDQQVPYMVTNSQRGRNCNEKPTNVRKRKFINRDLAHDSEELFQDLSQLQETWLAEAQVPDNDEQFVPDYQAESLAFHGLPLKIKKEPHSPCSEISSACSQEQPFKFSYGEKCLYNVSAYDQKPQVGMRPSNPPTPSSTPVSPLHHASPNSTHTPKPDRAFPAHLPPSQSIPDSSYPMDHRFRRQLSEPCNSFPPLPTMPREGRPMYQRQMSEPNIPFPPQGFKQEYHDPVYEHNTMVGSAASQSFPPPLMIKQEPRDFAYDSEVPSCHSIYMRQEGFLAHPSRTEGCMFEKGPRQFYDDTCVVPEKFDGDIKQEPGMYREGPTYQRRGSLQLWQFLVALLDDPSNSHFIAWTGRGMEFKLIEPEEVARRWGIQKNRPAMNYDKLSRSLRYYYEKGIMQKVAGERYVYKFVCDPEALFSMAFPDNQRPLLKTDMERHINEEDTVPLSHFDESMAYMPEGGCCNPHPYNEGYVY
Procedure, shortened: as §1

ERF = biological target: T6, ERF (Homo sapiens, UniProt P50548 1-548); settings: protein: recombinant; tags: N-terminal GST; dsDNA, one strand shown
T6 sequence: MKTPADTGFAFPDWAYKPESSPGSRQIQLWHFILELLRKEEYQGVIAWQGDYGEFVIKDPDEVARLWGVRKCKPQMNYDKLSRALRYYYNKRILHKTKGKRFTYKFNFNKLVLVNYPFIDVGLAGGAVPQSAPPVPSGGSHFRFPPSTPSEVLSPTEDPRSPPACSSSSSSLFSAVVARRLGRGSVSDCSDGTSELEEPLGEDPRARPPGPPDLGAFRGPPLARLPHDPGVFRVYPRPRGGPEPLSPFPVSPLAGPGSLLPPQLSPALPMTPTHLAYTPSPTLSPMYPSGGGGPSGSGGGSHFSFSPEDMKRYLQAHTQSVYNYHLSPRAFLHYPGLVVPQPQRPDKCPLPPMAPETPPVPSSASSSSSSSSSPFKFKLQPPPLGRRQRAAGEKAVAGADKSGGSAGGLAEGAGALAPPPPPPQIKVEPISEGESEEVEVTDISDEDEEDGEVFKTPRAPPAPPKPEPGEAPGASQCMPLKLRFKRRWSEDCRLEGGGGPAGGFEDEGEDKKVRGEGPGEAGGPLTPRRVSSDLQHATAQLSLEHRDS
Procedure, shortened: as §1

ETV3L = biological target: T7, ETV3L (Homo sapiens, UniProt Q6ZN32 1-361); settings: protein: recombinant; tags: N-terminal GST; dsDNA, one strand shown
T7 sequence: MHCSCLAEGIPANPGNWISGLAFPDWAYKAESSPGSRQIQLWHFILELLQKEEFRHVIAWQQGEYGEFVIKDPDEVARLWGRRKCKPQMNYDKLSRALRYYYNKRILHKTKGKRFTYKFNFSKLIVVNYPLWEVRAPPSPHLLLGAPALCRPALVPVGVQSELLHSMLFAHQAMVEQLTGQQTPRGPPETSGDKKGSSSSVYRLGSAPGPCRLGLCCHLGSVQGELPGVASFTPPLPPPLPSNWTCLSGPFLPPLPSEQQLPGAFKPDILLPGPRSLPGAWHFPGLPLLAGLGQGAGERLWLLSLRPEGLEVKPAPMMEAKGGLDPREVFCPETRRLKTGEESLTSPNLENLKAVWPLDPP
Procedure, shortened: as §1

ETS2 = biological target: T8, ETS2 (Homo sapiens, UniProt P15036 1-469); settings: protein: recombinant; tags: N-terminal GST; dsDNA, one strand shown
T8 sequence: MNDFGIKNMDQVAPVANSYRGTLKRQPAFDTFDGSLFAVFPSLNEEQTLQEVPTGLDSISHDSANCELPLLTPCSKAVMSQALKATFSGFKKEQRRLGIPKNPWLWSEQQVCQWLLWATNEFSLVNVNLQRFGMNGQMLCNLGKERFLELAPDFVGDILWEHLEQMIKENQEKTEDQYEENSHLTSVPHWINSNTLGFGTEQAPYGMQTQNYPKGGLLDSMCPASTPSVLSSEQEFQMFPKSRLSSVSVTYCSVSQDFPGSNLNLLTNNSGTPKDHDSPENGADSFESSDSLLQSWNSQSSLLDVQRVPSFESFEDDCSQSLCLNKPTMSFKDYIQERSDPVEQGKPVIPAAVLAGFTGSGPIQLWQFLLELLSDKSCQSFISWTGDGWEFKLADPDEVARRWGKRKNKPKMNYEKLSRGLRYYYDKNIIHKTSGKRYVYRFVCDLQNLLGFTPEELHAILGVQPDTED
Procedure, shortened: as §1

SPDEF = biological target: T9, SPDEF (Homo sapiens, UniProt O95238 1-335); settings: protein: recombinant; tags: N-terminal GST; dsDNA, one strand shown
T9 sequence: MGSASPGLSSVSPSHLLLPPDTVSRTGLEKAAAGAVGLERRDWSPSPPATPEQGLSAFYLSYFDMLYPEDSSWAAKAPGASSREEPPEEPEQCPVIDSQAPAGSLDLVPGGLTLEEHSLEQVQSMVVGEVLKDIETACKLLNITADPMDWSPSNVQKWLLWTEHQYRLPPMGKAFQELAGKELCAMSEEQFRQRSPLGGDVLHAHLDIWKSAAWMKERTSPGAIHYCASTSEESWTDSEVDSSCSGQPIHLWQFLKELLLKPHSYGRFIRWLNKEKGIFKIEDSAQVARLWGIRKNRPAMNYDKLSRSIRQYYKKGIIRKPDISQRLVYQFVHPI
Procedure, shortened: as §1

ETV7 = biological target: T10, ETV7 (Homo sapiens, UniProt Q9Y603 1-341); settings: protein: recombinant; tags: N-terminal GST; dsDNA, one strand shown
T10 sequence: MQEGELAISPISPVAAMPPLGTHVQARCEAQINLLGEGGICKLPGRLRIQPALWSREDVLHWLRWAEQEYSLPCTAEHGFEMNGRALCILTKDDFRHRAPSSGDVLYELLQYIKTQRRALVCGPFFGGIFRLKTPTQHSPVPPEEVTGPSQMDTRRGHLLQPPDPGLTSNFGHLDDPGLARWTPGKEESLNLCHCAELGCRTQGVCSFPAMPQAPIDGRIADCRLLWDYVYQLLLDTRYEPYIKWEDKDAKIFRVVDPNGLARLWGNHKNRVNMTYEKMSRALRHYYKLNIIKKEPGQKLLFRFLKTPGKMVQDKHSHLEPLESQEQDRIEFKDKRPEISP
Procedure, shortened: as §1

ELF5 = biological target: T11, ELF5 (Homo sapiens, UniProt Q9UKW6-2 1-255); settings: protein: recombinant; tags: N-terminal GST; dsDNA, one strand shown
T11 sequence: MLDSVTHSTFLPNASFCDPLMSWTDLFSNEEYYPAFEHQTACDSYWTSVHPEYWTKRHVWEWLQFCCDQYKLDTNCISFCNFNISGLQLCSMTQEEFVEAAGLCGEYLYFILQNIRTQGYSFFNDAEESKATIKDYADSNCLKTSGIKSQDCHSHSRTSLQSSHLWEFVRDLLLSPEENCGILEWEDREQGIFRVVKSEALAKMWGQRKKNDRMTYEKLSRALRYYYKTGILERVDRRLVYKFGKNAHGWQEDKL
Procedure, shortened: as §1

ETV3 = biological target: T12, ETV3 (Homo sapiens, UniProt P41162-2 1-143); settings: protein: recombinant; tags: N-terminal GST; dsDNA, one strand shown
T12 sequence: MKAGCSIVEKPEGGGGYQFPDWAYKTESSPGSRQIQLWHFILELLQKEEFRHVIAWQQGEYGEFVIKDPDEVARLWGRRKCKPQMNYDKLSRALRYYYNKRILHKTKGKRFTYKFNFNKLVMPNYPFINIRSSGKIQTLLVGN
Procedure, shortened: as §1

ETV6 = ETV6 (Homo sapiens, UniProt P41212 1-452); settings: protein: recombinant; tags: N-terminal GST; dsDNA, one strand shown
Sequence of ETV6 (P41212 whole entry): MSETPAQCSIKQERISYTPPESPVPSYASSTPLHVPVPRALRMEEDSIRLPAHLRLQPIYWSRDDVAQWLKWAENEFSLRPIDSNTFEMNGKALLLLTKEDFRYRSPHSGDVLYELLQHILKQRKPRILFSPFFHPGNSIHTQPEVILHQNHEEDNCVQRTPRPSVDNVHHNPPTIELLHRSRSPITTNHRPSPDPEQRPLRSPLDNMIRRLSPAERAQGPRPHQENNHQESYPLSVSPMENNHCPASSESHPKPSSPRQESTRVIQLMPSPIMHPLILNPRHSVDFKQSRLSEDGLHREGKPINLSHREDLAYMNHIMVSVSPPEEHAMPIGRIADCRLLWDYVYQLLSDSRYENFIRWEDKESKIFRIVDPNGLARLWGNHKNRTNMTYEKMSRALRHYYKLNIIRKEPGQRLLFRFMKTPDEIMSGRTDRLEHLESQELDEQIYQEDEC
Procedure, shortened: as §1

With ATACCT the binding signal (FEV) was 1.04 fold enrichment (6-mer frequency, TF over GST control), the binding signal (ETV5) was 1.01 fold enrichment (6-mer frequency, TF over GST control) and the binding signal (HSF1) was 1.01 fold enrichment (6-mer frequency, TF over GST control). The binding signal (SPIC) was 1.11 fold enrichment (6-mer frequency, TF over GST control), the binding signal (ELF4) was 1.1 fold enrichment (6-mer frequency, TF over GST control) and the binding signal (ELK4) was 1.1 fold enrichment (6-mer frequency, TF over GST control). The binding signal (ETV2) was 1.09 fold enrichment (6-mer frequency, TF over GST control), the binding signal (ELF3) was 1.08 fold enrichment (6-mer frequency, TF over GST control) and the binding signal (CRX) was 1.12 fold enrichment (6-mer frequency, TF over GST control). For the same sequence, the binding signal (ETV1) was 1.15 fold enrichment (6-mer frequency, TF over GST control), the binding signal (ERF) was 1.12 fold enrichment (6-mer frequency, TF over GST control) and the binding signal (ETV3L) was 1.09 fold enrichment (6-mer frequency, TF over GST control). For the same sequence, the binding signal (ETS2) was 1.16 fold enrichment (6-mer frequency, TF over GST control), the binding signal (SPDEF) was 1.04 fold enrichment (6-mer frequency, TF over GST control) and the binding signal (ETV7) was 1.18 fold enrichment (6-mer frequency, TF over GST control). For the same sequence, the binding signal (ELF5) was 1.04 fold enrichment (6-mer frequency, TF over GST control), the binding signal (ETV3) was 1.11 fold enrichment (6-mer frequency, TF over GST control) and the binding signal (ETV6) was 1.07 fold enrichment (6-mer frequency, TF over GST control).
